VLA-4 inh: inhibition in human VLA-4 binding assay, primary screen, VLA-4 allosteric modulator project, MLPCN library, flow cytometry, VLA-4 expressing cells | 330,000 tested, 0.2% active | inhibition, % (about 7 µM as worked out from the volumes in the protocol) | AID 2557, 2010 | Integrin alpha-4 (Homo sapiens), P13612 | ligand binding flow cytometry; in the data active means inhibition above about 50%
GASC-1 inh: inhibitors of GASC-1 histone demethylase, primary screen, biochemical, fluorescence, DELFIA europium | Lysine-specific demethylase 4C (Homo sapiens), Q9H3R0 | GST-JMJD2C(1-420) H3K9me3 demethylation | inhibition, % at 2.35 µM | 330,000 tested, 0.069% active;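 active means more than half of a compound's replicate wells show inhibition beyond 50%, single wells judged on their own value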;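 further: signal counts dimethyl H3K9 product captured on neutravidin plate; 0% = median of DMSO wells and 100% = 0.3 times that DMSO median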
GPR7 antagonist: GPR7 receptor antagonists, primary screen, cell-based, fluorescence, single concentration; GPR7-expressing cells, fluorescence antagonist assay; 290,000 tested, 1.1% active; AID 1861, 2009; inhibition, % at 4.4 µM; Neuropeptides B/W receptor type 1 (Homo sapiens), P48145; in the data active means inhibition above about 16%, passing the limit was not always enough;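 further: cells stimulated with the agonist NPW; 0% = agonist with vehicle and 100% = vehicle without agonist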
pCIP destab: p/CIP-EGFP fusion destabilizers, primary screen, fluorescence, F442A cells; Q05BA5; 16 h; decrease of EGFP signal, % at 10 µM; 290,000 tested, 0.01% active; AID 1984, 2009;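 active means EGFP signal decrease of at least 30% at 10 µM or well 3 SD below plate mean, unless failing retest; inactive means the rest, including hits failing retest or dose response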
Target sequence (Q05BA5 1-1403): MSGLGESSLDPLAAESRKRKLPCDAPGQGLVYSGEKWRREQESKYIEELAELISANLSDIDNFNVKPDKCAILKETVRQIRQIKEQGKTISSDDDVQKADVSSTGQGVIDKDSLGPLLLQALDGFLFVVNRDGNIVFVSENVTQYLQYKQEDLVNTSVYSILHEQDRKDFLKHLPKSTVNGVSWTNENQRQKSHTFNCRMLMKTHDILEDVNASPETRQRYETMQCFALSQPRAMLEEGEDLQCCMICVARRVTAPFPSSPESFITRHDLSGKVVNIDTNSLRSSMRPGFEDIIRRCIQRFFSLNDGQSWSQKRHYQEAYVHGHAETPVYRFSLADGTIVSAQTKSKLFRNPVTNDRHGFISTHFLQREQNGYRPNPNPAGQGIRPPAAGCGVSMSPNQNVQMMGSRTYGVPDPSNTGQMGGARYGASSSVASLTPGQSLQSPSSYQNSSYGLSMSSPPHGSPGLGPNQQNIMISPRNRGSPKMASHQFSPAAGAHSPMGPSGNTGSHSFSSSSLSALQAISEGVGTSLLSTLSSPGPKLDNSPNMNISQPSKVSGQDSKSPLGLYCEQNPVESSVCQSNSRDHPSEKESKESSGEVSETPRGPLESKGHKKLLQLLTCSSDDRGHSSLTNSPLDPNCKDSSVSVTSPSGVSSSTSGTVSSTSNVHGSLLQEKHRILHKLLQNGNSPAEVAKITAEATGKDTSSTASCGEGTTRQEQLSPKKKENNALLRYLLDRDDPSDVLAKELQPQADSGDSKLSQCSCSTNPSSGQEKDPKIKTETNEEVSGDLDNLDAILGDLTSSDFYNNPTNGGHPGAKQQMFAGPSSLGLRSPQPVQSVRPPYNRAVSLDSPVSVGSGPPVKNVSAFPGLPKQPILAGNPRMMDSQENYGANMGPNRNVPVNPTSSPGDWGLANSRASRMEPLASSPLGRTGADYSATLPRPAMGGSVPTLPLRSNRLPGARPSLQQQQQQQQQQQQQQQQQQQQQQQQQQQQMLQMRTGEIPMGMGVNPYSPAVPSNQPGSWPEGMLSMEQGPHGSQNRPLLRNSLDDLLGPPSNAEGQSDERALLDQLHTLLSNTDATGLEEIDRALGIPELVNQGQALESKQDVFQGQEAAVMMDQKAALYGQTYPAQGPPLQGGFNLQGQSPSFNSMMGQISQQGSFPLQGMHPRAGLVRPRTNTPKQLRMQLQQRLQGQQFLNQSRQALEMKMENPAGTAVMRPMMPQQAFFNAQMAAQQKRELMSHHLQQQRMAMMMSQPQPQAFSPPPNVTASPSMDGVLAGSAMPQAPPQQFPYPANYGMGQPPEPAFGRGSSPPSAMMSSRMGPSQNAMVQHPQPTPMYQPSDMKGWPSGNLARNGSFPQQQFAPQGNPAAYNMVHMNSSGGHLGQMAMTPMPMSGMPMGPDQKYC
GPR7 antag conf: GPR7 receptor antagonists, confirmation, cell-based, fluorescence, single concentration. shares compounds with GPR7 antagonist. GPR7-expressing cells, calcium fluorescence antagonist mode. inhibition, % at 4.4 µM. 2,400 tested, 52% active; in the data active means inhibition above about 24%;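 further: stimulated with the GPR7 agonist NPW; 0% = agonist plus vehicle and 100% = vehicle alone without agonist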
MCHR1 antag: MCHR1 antagonists in cells, counter-screen for GPR7 antagonist project, cell-based, fluorescence, human. 2,400 tested, 62% active. inhibition, % at 4.4 µM. shares compounds with GPR7 antagonist. MCHR1-expressing cells, fluorescence antagonist assay. AID 2148, 2009; in the data active means inhibition above about 22%;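 further: 0% = vehicle with agonist and 100% = vehicle without agonist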
Starred values were filed as active, the others as inactive; ? = inconclusive; . = not tested or not shown. Only some compounds are listed: those with a hit (about 1.2% of all), similar ones and a draw of the others.

SMILES	VLA-4 inh	GASC-1 inh	GPR7 antagonist	pCIP destab	GPR7 antag conf	MCHR1 antag
CC(=O)Oc1c(I)cc(I)cc1C(=O)Nc1ccc(Cl)cc1	1	10	27*	-45	6	61*
CCOC(=O)C1CCN(C(=O)CSc2ccccc2Cl)CC1	2	-4	3	7	.	.
O=c1[nH]c2ccccc2c(O)c1-c1cc2ccccc2oc1=O	-6	-1	-2	-13	.	.
COC(=O)C1=C(C)NC(=O)NC1c1cc(Cl)ccc1OC (stereo not drawn)	7	5	-10	10	.	.
N#Cc1nc(COc2ccccc2)oc1N1CCN(Cc2ccccc2)CC1	7	4	26*	-6	33*	52*
CN(C)C(=O)c1cc(C(=O)c2ccc(C(F)(F)F)cc2)c[nH]1	9	-5	10	-1	.	.
Cc1ccc(C2CC(c3ccc(Br)cc3)=NN2C(=O)CSC2=NN3CCCC(=O)N=C3S2)cc1 (stereo not drawn)	4	-77	1	0	.	.
O=S(=O)(NCc1cn2ccsc2n1)c1cccs1	0	8	27*	-2	-13	-4
O=C(CN1CCCCCCC1)N/N=C/c1ccccc1F	14	7	4	-3	.	.
Cn1cccc1/C=N/NC(=O)c1ccn[nH]1	-3	3	-4	-2	.	.
N#Cc1ccc(CN2C(=O)NC3(CCCCCC3)C2=O)cc1	2	-14	0	-16	.	.
Clc1ccccc1-c1nnn(Cc2ccc(-c3nn[nH]n3)cc2)n1	-12	-4	24*	0	29*	19
O=C(O)c1ccc(NCc2cccc(Br)c2)cc1	-7	-4	29*	-18	28*	18
Cc1sc2nc[nH]c(=O)c2c1-c1ccc(F)cc1	-3	3	14	-4	.	.
CCc1cccc(CC)c1NC(=O)Cn1c(-c2ccc(F)cc2)noc1=O	17	8	27*	17	16	18
CC(Sc1nnc(-c2cccs2)n1Cc1ccccc1)C(=O)NCc1ccc2c(c1)OCO2 (stereo not drawn)	11	-5	26*	-14	19	19
C=CCn1c(SCC(=O)Nc2ccccc2F)nnc1C(C)NC(=O)c1ccccc1F (stereo not drawn)	3	23	-13	-6	.	.
O=C(CN1CCOCC1)Nc1ccc2c(c1)OCO2	7	-4	-4	-24	.	.
CCCCOC(=O)C[N+](C)(C)CCOC1CC2CCC1(C)C2(C)C (stereo not drawn)	-7	3	-2	-1	.	.
CCc1noc(C)c1C(=O)N(C)CC(=O)Nc1ccc(F)c(F)c1F	5	-1	.	.	.	.
Cc1nc2n(n1)C(O)c1cc([N+](=O)[O-])ccc1S2 (stereo not drawn)	-4	40	31*	8	-7	5
Cc1c(C(=O)N2CCN(Cc3ccc4c(c3)OCO4)CC2)sc2ncnc(N3CCN(c4ccccc4)CC3)c12	-2	-2	44*	3	44*	81*
CCc1ccccc1NC(=O)C1CCCN(c2ncnc3onc(-c4ccc(F)cc4)c23)C1 (stereo not drawn)	-5	?	29*	4	16	22*
C/C(=N\NC(=O)c1nnn(-c2nonc2N)c1C)c1ccc(OCc2ccccc2)cc1	3	9	39*	-18	-1	8
C=CCOc1c(CNC2CCCC2)cc(Cl)cc1OC	4	9	26*	-24	15	9
SMILES	VLA-4 inh	GASC-1 inh	GPR7 antagonist	pCIP destab	GPR7 antag conf	MCHR1 antag
COCCCNC(=O)CCC(=O)NNc1nc2ccccc2c2nc(C)nn12	0	-3	-11	9	.	.
Cc1sc2nc(CN3CCOCC3)nc(Cl)c2c1C	-1	4	-4	6	.	.
Cn1cc(CN2CCCC(C(=O)Nc3cccc(-c4cc5ccccc5[nH]4)c3)C2)cn1 (stereo not drawn)	5	12	15	-9	.	.
CCS(=O)(=O)N1CCN(CC(=O)NC2CCCCC2)CC1	13	2	-2	-7	.	.
COc1ccc(-n2c(-c3ccccc3)c[n+]3c2CCC3)cc1	-3	10	-4	-8	.	.
CN(C)CC(CCCCC(CN(C)C)C(=O)c1ccccc1)C(=O)c1ccccc1 (stereo not drawn)	.	-16	-4	-3	.	.
COC(=O)c1cc(NS(=O)(=O)c2ccc(C)c3ccccc23)ccc1N1CCOCC1	-1	2	-15	-11	.	.
CC(C)C(=O)N1CCN(c2ccccc2NC(=O)c2ccc([N+](=O)[O-])o2)CC1	7	-18	35*	-16	28*	21
COCCn1c(-c2ccccc2)csc1=Nc1cccnc1	-1	10	-4	-5	.	.
CN(Cc1ccccc1)C(=O)c1oc(=O)c2ccccc2c1-c1ccccc1	10	12	16	-6	.	.
CCCOC(=O)C[N+](C)(C)CCOC1CC2CCC1(C)C2(C)C (stereo not drawn)	2	-8	7	-4	.	.
CN(C)C(=O)c1ccc(NC(=O)COC(=O)C2CCN(S(=O)(=O)c3ccc4c(c3)OCCO4)CC2)cc1	2	-9	.	.	.	.
COc1ccc2c(=O)c(-c3cnn(-c4ccccc4)c3)c(C)oc2c1	3	4	-6	-6	.	.
Cc1ccc(OCC(O)Cn2c(=N)n(Cc3ccccc3)c3ccccc32)cc1 (stereo not drawn)	18	-20	33*	3	37*	61*
COc1cc(CNC(C)C23CC4CC(CC(C4)C2)C3)ccc1OCC(=O)NC(C)(C)C (stereo not drawn)	-2	-8	19	-10	.	.
CSc1ccc(CN2CCC(CO)(Cc3ccc(Cl)cc3)CC2)cc1	6	0	30*	-17	.	.
Clc1ccc(Cn2nnc(-c3ccccc3)n2)cc1	8	11	-4	6	.	.
CC(C)CCNC(=O)C1CCN(S(=O)(=O)c2ccc3c(c2)CC(C)N3C(=O)C2CC2)CC1 (stereo not drawn)	8	1	25*	-8	-9	18
O=C(c1cc(-c2ccc(F)cc2)on1)N1CCCC1	-7	-3	-3	-9	.	.
Cc1ccc([C@H]2C(C(=O)O)=C[C@@H](C(C)(C)C)N2S(=O)(=O)c2ccc(C)cc2)cc1	-12	26	.	.	.	.
COc1cccc(C2=NOC(C(=O)NC(C)C)C2)c1 (stereo not drawn)	-8	-3	26*	-6	1	3
Cc1ccc(S(=O)(=O)Nc2ccccc2C(=O)N2CCN(C)CC2)cc1	1	-2	-4	-2	.	.
Cc1ccc(SCc2cc(=O)c3c(=O)n(-c4ccccc4)[nH]c3[nH]2)cc1	1	5	-9	-2	.	.
